The supplement of paper PMC12669032

Each molecule was assayed on Parabacteroides distasonis (assay: growth AUC relative to DMSO control (median of replicates) (fraction); higher = more growth (less inhibition), active = hit call of the paper). Conditions: 20 µM; 24 h;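 active = AUC reduced over 20% with Padj below 0.05 in at least 2 of 3 replicates; inactive = otherwise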.
Outline: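 For each compound at 20 µM (1% DMSO), gut bacterial monocultures seeded at OD600 0.05 grew anaerobically in mGAM at 37 °C in round-bottom 96-well plates. Hourly OD600 readings over 24 h gave growth curves whose minimum OD was set to 0. Area under these curves was normalised to the plate median of solvent-only wells, or to row and column medians on the industrial chemical plate. Values are medians of three biological replicates grown on separate days.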

**Q.** With `CCCN(CCC)c1c([N+](=O)[O-])cc(C(C)C)cc1[N+](=O)[O-]` as the molecule, how does the “growth AUC” value read?
**A.** 0.932 (inactive)

**Q.** How did the “growth AUC” value turn out when `Nc1ccncc1` was run?
**A.** 1.02 (inactive)

**Q.** For `CCCSP(=O)(OCC)SCCC`, which “growth AUC” value is on record?
**A.** 0.976 (inactive)

**Q.** For `BrCCBr`, which “growth AUC” value is on record?
**A.** 1.04 (inactive)

**Q.** `CCCC(Cn1cncn1)c1ccc(Cl)cc1Cl` (stereo not drawn) was tested. Which “growth AUC” value did it give?
**A.** 0.991 (inactive)

**Q.** How did the “growth AUC” value turn out when `Nc1nc(N)nc(NC2CC2)n1` was run?
**A.** 1.03 (inactive)

**Q.** `C#CC(C)(C)NC(=O)c1cc(Cl)cc(Cl)c1` was tested. Which “growth AUC” value did it give?
**A.** 1.01 (inactive)

**Q.** With `Oc1ccc(Cl)cc1` as the molecule, how does the “growth AUC” value read?
**A.** 1.05 (inactive)

**Q.** How did the “growth AUC” value turn out when `CNC(=O)Oc1cccc2c1OC(C)(C)O2` was run?
**A.** 1.02 (inactive)

**Q.** With `CCNc1nc(Cl)nc(NC(C)(C)C#N)n1` as the molecule, how does the “growth AUC” value read?
**A.** 1 (inactive)

**Q.** `ClC1=C(Cl)C(Cl)(C2(Cl)C(Cl)=C(Cl)C(Cl)=C2Cl)C(Cl)=C1Cl` was tested. Which “growth AUC” value did it give?
**A.** 0.958 (inactive)

**Q.** `COP(=O)(OC)Oc1ccc(S(C)(=O)=O)c(C)c1` was tested. Which “growth AUC” value did it give?
**A.** 1.02 (inactive)

**Q.** How did the “growth AUC” value turn out when `CC(C)(C)C(O)C(Oc1ccc(-c2ccccc2)cc1)n1cncn1` (mixture of isomers) was run?
**A.** 0.918 (inactive)

**Q.** How did the “growth AUC” value turn out when `CC(C)(C)N(NC(=O)c1ccc(Cl)cc1)C(=O)c1ccccc1` was run?
**A.** 0.96 (inactive)

**Q.** For `Cc1ccccc1[N+](=O)[O-]`, which “growth AUC” value is on record?
**A.** 1.06 (inactive)

**Q.** With `CCN(CC)C(=O)C(C)Oc1cccc2ccccc12` (stereo not drawn) as the molecule, how does the “growth AUC” value read?
**A.** 0.997 (inactive)

**Q.** With `CCN(CC)C(=O)SCc1ccc(Cl)cc1` as the molecule, how does the “growth AUC” value read?
**A.** 0.943 (inactive)

**Q.** With `CNC(=O)ON=C(CS(C)=O)C(C)(C)C` (stereo not drawn) as the molecule, how does the “growth AUC” value read?
**A.** 1.03 (inactive)

**Q.** How did the “growth AUC” value turn out when `COP1(=S)OCc2ccccc2O1` (stereo not drawn) was run?
**A.** 1.05 (inactive)

**Q.** How did the “growth AUC” value turn out when `O=C(O)C(Cl)Cl` was run?
**A.** 0.998 (inactive)

**Q.** How did the “growth AUC” value turn out when `N#CN=C1SCCN1Cc1ccc(Cl)nc1` was run?
**A.** 1.03 (inactive)

**Q.** With `CC(C)NC(=O)N1CC(=O)N(c2cc(Cl)cc(Cl)c2)C1=O` as the molecule, how does the “growth AUC” value read?
**A.** 0.979 (inactive)

**Q.** For `O=[N+]([O-])c1ccccc1`, which “growth AUC” value is on record?
**A.** 1.03 (inactive)

**Q.** For `[Cl][Sn]([c]1ccccc1)([c]1ccccc1)[c]1ccccc1`, which “growth AUC” value is on record?
**A.** 0.048 (active)

**Q.** With `Nc1ncn[nH]1` as the molecule, how does the “growth AUC” value read?
**A.** 1.02 (inactive)

**Q.** With `CC(C)OC(=O)C(O)(c1ccc(Br)cc1)c1ccc(Br)cc1` as the molecule, how does the “growth AUC” value read?
**A.** 0.854 (inactive)

**Q.** For `CNC1=C(c2cccc(C(F)(F)F)c2)C(=O)C(c2ccccc2)O1` (stereo not drawn), which “growth AUC” value is on record?
**A.** 0.951 (inactive)

**Q.** Which “growth AUC” value does the source give for `O=c1oc2ccccc2c(O)c1C1CC(c2ccc(-c3ccc(Br)cc3)cc2)Cc2ccccc21` (stereo not drawn) here?
**A.** 0.126 (active)
